# From PubChem
# BJeLR viability = MLPCN primary cell-based screen for lethality selective to Ras in HRASV12 cells; BJeLR (HRASV12) viability, CellTiter-Glo ATP luminescence, 48 h; inhibition, % (no concentration beside the values); actives 0.17% (n = 300,000); AID 1554, 2009; in the data active = inhibition above about 50%
# PfHsp40 yeast = rescue of yeast from PfHsp40 toxicity, primary screen, S. cerevisiae, ATP luminescence; AID 504582, 2011; growth rescue, % at 12.5 µM; S. cerevisiae expressing PfHsp40, growth rescue; actives 0.68% (n = 340,000); in the data active = growth rescue above about 28%, passing the limit was not always enough;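 also: yeast W303a lacking pdr1 and pdr3 grown in galactose medium; growth measured after three days at 30 °C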
# Sa RN4220 lethal = growth inhibition of S. aureus RN4220, primary screen, OD600; 16 h; inhibition, % (test concentration not listed); actives 0.33% (n = 330,000); in the data active = inhibition above about 85%;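 also: plate controls were untreated cells for no effect and reference antibiotic for full effect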
# Sa ugtP lethal = growth inhibition of ugtP-null S. aureus, primary screen, RN4220 ugtP deletion, OD600. growth inhibition, % (no concentration beside the values). 16 h. AID 1259309, 2017. actives 0.54% (n = 330,000); in the data active = growth inhibition above about 68%;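 also: plate controls were untreated wells for no effect and antibiotic for full effect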
# CCHFV vOTU inh = CCHFV vOTU protease inhibitors, primary screen, biochemical, Pep-AMC substrate, fluorescence; actives 0.55% (n = 370,000); inhibition, % at 11.5 µM; Crimean-Congo hemorrhagic fever virus L polyprotein viral ovarian tumor (vOTU) protease …; in the data active = inhibition above about 30%; also: 0% = vehicle wells with enzyme and 100% = no enzyme wells
# An asterisk follows results filed as active; nt = no result given. Hits are enriched below; roughly 1.6% of the tested compounds scored in any of these assays.
SMILES,BJeLR viability,PfHsp40 yeast,Sa RN4220 lethal,Sa ugtP lethal,CCHFV vOTU inh
CC[C@@H](C)[C@@H]1CN([C@@H](CN2CCC[C@H]2CN2C(N)=NC[C@H]2C(C)C)C(C)C)C(=N)N1CCc1ccc(Cl)c(Cl)c1,nt,3,101*,101*,nt
O=C(CCN1C(=O)/C(=C/c2ccccc2Cl)SC1=S)Nc1ccccn1,-8,0,-4,-8,6
CNC(=O)[C@@]1(C)C=CC(Cc2ccccc2)N1C(=O)OC (stereo partly drawn),nt,nt,5,-1,nt
O=C(NN=Cc1cn(-c2ccccc2)nc1-c1ccc(F)cc1)c1ccc2c(c1)OCO2,nt,nt,-4,-1,nt
O=C(O)c1cc(-c2ccc(C=NN3C(=O)C4C5C=CC(C6CC56)C4C3=O)o2)ccc1Cl (stereo not drawn),nt,nt,3,-6,nt
O=C(N/N=C/c1ccc(-c2cccc(C(F)(F)F)c2)o1)c1ccccc1Br,6,19,nt,nt,6
CC(=NNC(=O)c1ccc(Cl)c(Cl)c1)c1ccccn1,nt,nt,52,17,nt
COc1cc(C2C3C(C)N(C)C(=O)N(C)C3N(C)C(=O)N2C)ccc1O (stereo not drawn),-16,52*,2,2,-1
CCCC1SC(=NN=Cc2ccc(C)cc2)N(Cc2ccc(OC)cc2)C1=O (stereo not drawn),nt,nt,2,37,nt
CCOC(=O)c1ccc(NC(=NS(=O)(=O)c2ccccc2)c2ccccc2)cc1,nt,nt,7,-6,nt
Cc1nc(-c2cccc(NS(=O)(=O)c3ccc4ccccc4c3)c2)cs1,-8,0,18,91*,8
CCOc1ccccc1NC1=C(Cl)C(=O)N(c2ccccc2)C1=O,14,-1,-5,2,5
COC(=O)C1=C(c2ccc(-c3ccccc3)c(F)c2)C[C@@H]2CC[C@H]1N2C(=O)N1CCCC1,nt,29*,nt,nt,10
CC1=C(C(=O)Nc2ccccc2)C(c2ccc(C)o2)n2c(sc(=Cc3ccccc3)c2=O)=N1 (stereo not drawn),nt,nt,5,-13,nt
CC(C)[C@]12O[C@H]1[C@@H]1O[C@]13[C@]1(O[C@H]1C[C@H]1C4=C(CC[C@@]13C)C(=O)OC4)[C@@H]2O,68*,nt,nt,nt,nt
O=C(O)CC1OCC=C2CN3CCC45C6=CC(=O)C(=O)C([N+](=O)[O-])=C6NC4C1C2CC35 (stereo not drawn),-6,0,3,4,nt
CN(C)C1C(=O)C(C(N)=O)=C(O)[C@@]2(O)C(=O)C3=C(O)c4c(O)cccc4[C@@](C)(O)C3C(O)C12 (stereo partly drawn),nt,nt,100*,99*,nt
Cc1ccc(-c2nnc(-c3ccccc3)c(-c3ccccc3)n2)cc1,5,2,-8,92*,-2
Cc1ccsc1C(=O)N1CCCC(CCC(=O)NCc2ccccc2F)C1 (stereo not drawn),-3,37*,2,0,20
COCc1cc(Sc2c(Cl)cccc2Cl)nc(-c2ccccc2)n1,0,1,-10,85*,15
CC(NC(=O)COC(=O)C1CCN(c2ccc(C(F)(F)F)cn2)CC1)c1ccccc1 (stereo not drawn),nt,nt,nt,nt,18
CC(Cc1cccs1)NC(=O)Nc1ccc(Cl)cc1 (stereo not drawn),-2,1,nt,nt,-14
CCOc1cc(S(=O)(=O)NC2CCCCC2)ccc1F,-9,89*,6,-3,-8
Cc1c(Cl)cccc1NC(=S)NCCC(C)C,2,0,-1,0,9
CCCN(CCC)c1nc(-c2ccccn2)nc2ccccc12,13,2,99*,100*,12
SMILES,BJeLR viability,PfHsp40 yeast,Sa RN4220 lethal,Sa ugtP lethal,CCHFV vOTU inh
CC(C)CN=Cc1c(O)c([N+](=O)[O-])cc2oc3c(c12)CCCC3,3,484*,8,1,21
CC(C)CC(=O)/C(=C\c1ccc(Cl)cc1Cl)n1cncn1,16,125*,22,1,nt
CCCCCc1ccc(OCCCC[n+]2ccc(C)cc2)c(CCCCC)c1,nt,0,99*,100*,17
O=C(Nc1ccc2nc(-c3ccco3)c(-c3ccco3)nc2c1)N1CCN(c2ccccn2)CC1,5,1,18,-3,30*
COc1ccc(S(=O)(=O)NCc2cc(=O)n(C)c(=O)n2C)cc1C,-2,41*,2,6,-6
CC(C=NN1C(=O)CSC1=S)=Cc1ccccc1,nt,nt,2,-2,nt
CC(C)(C)C(=O)ON=C(N)c1ccc(-c2csnn2)cc1,nt,nt,3,17,nt
